Experimental data taken from PubChem BioAssay (Tox21).
Inconclusive results are not listed. Calls of active or inactive are those of the source. Calls come from the whole dose curve; as a rule, active = well fitted curve in the direction sought with a large enough effect in the repeat runs; inconclusive = weak or mixed curves; inactive = no such curve, though single readings can be large; an effect the other way counts as inactive or inconclusive.

Key:
[1] = A CellTox Green Cytotoxicity Assay to monitor cytotoxicity in HEK293 cells - 8 hour (AID 1224884); note: nearly all actives have a fitted effect of over 35% in size; note: potency is the fitted concentration of half-maximal effect
Outline: (§1)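 Dead-cell fluorescence measured kinetically: asymmetric cyanine dye, HEK293, 600 cells/well, 5 h settle, 23 nL cpd/DMSO, 37 C, reads 0–40 h every 8 h.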

[2] = qHTS RealTime-Glo MT Cell Viability Assay in HepG2 cells - 16 hour (AID 1224885); note: nearly all actives have a fitted effect of over 50% in size; note: potency is the fitted concentration of half-maximal effect
Outline: (§2)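 HepG2 suspension premixed with RealTime-Glo reagents is plated at 600 cells per well and left 5 h at 37 C/5% CO2. Compounds in DMSO then go in, and bioluminescence reflecting viable cell number is recorded over 40 h.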

[3] = qHTS RealTime-Glo MT Cell Viability Assay in HEK293 cells - 24 hour (AID 1224886); note: nearly all actives have a fitted effect of over 50% in size; note: potency is the fitted concentration of half-maximal effect; for activity change, negative = cytotoxicity: top concentration of the series differs between compounds
Outline: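 Reads taken at 0, 8, 16, 24, 32 and 40 h from the same wells. HEK293 cells (600/well) carried RealTime-Glo reagents from seeding, with compound added after a 5 h settle at 37 C.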

[4] = qHTS RealTime-Glo MT Cell Viability Assay in HEK293 cells - 8 hour (AID 1224887); note: nearly all actives have a fitted effect of over 50% in size; note: potency is the fitted concentration of half-maximal effect; for activity change, negative = cytotoxicity: top concentration of the series differs between compounds
Outline: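 600 HEK293 cells per well, dispensed already mixed with RealTime-Glo MT reagents. Compound dosing came 5 h later. The same wells were read for luminescence at 0, 8, 16, 24, 32 and 40 h of exposure at 37 C.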

[5] = A CellTox Green Cytotoxicity Assay to monitor cytotoxicity in HEK293 cells - 16 hour (AID 1224888); note: nearly all actives have a fitted effect of over 35% in size; note: potency is the fitted concentration of half-maximal effect
Outline: as §1

[6] = qHTS RealTime-Glo MT Cell Viability Assay in HepG2 cells - 0 hour (AID 1224889); note: nearly all actives have a fitted effect of over 50% in size
Outline: as §2

[7] = A CellTox Green Cytotoxicity Assay to monitor cytotoxicity in HepG2 cells - 8 hour (AID 1224890); note: nearly all actives have a fitted effect of over 45% in size; note: potency is the fitted concentration of half-maximal effect
Outline: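 First, HepG2 cells (600/well) mixed with reagent were plated; second, after 5 h at 37 C they received compounds via pintool; third, fluorescence was measured at 0 h through 40 h at 8 h intervals.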

[8] = qHTS assay to identify small molecule antagonists of the estrogen receptor alpha (ER-alpha) signaling pathway using the BG1 cell line in the presence of 0.1 nM 17-beta-estradiol - cell viability counter screen (AID 1259241); note: nearly all actives have a fitted effect of over 40% in size; note: potency is the fitted concentration of half-maximal effect
Outline: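 CellTiter-Fluor read (30 min, 37C) on ER-alpha/ERE-luc VM7Luc4E2 cells; 22 hr compound treatment; agonist 0.1 nM E2 final; same-well multiplex.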

[9] = qHTS assay to identify small molecule antagonists of the androgen receptor (AR) signaling pathway using the MDA cell line in the presence of 0.5 nM R1881 - cell viability counter screen (AID 1259242); note: nearly all actives have a fitted effect of over 45% in size
Outline: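 qHTS format. MDA-kb2 (MMTV-luc, AR/GR responsive) + cpd + 0.5 nM R1881 final, 16 hr 37C/0% CO2 → CellTiter-Fluor 30 min → fluorescence intensity.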
% is set by controls: 0 for no effect and ±100 for the full control effect.

CC(=O)Oc1ccc(C2(c3ccc(OC(C)=O)cc3)Oc3ccccc3NC2=O)cc1
inactive: Potency [1] | Potency [2] | Potency [3] | Potency [4] | Potency [5] | Potency [6] | Potency [7] | Potency [8] | Potency [9]

N[C@@H](CSSC[C@H](N)C(=O)O)C(=O)O
inactive: cytotoxicity increase [1] 26.5% [at 0.29 µM] | activity change, negative = cytotoxic [2] 0.777% [at 0.29 µM] | activity change, negative = cytotoxicity [3] 9.89% [at 0.29 µM] | activity change, negative = cytotoxicity [6] 0.0589% [at 0.29 µM] | activity change, negative = cytotoxicity [8] 0.433% [at 0.349 µM]

CSc1c(Cl)c(Cl)c(Cl)c(Cl)c1Cl
inactive: Potency [1] | Potency [2] | Potency [3] | Potency [6] | Potency [7] | Potency [8]

CCc1c(C(=O)O)c(=O)cnn1-c1ccc(Cl)cc1
inactive: Potency [1] | Potency [2] | Potency [3] | Potency [4] | Potency [6] | Potency [8] | Potency [9]

CC(C)=CCCC(C)CCOC(=O)C(C)C (centres undefined)
inactive: Potency [1] | Potency [2] | Potency [3] | Potency [4] | Potency [5] | Potency [6] | Potency [7] | Potency [8] | Potency [9]

CCCCCCCCCCCCCCNCCO
active: Potency [1] 21.3 µM | Potency [2] 19 µM | Potency [3] 15.1 µM | Potency [4] 23.9 µM | Potency [5] 21.3 µM
inactive: Potency [8]

NC(=O)C(=O)N/N=C/c1ccc([N+](=O)[O-])o1
inactive: Potency [1] | Potency [2] | Potency [3] | Potency [4] | Potency [5] | Potency [6] | Potency [7] | Potency [8] | Potency [9]

C=C(C)CCCC
inactive: Potency [1] | Potency [2] | Potency [3] | Potency [5] | Potency [6] | Potency [8]

Cc1oc(-c2ccccc2)nc1CCOc1ccc(C[C@H](Nc2ccccc2C(=O)c2ccccc2)C(=O)O)cc1
inactive: Potency [1] | Potency [2] | Potency [3] | Potency [4] | Potency [5] | Potency [6] | Potency [7] | Potency [9]

CC(C)(C)C1=CC(=O)C=C(C(C)(C)C)C1=O
inactive: Potency [1] | Potency [2] | Potency [4] | Potency [5] | Potency [6] | Potency [7] | Potency [8] | Potency [9]

O=C1OC(=O)c2cccc3cccc1c23
inactive: Potency [1] | Potency [2] | Potency [3] | Potency [4] | Potency [5] | Potency [6] | Potency [8] | Potency [9]

C(=C/c1ccccc1)/c1ccccc1
inactive: Potency [1] | Potency [2] | Potency [3] | Potency [5] | Potency [6] | Potency [7] | Potency [8] | Potency [9]

CCN(CC)CCNc1ccc(CO)c2sc3ccccc3c(=O)c12
active: Potency [2] 23.9 µM | Potency [3] 16.9 µM
inactive: Potency [1] | Potency [5] | Potency [6] | Potency [7]

NCCCC(O)(P(=O)(O)O)P(=O)(O)O
inactive: Potency [1] | Potency [2] | Potency [3] | Potency [4] | Potency [5] | Potency [6] | Potency [8] | Potency [9]

CCNc1nc(NC(C)CC)nc(OC)n1 (centres undefined)
inactive: Potency [1] | Potency [2] | Potency [3] | Potency [4] | Potency [5] | Potency [6] | Potency [7] | Potency [8] | Potency [9]

CCCCCCCCCCCC(=O)N(CC)CC
inactive: Potency [1] | Potency [2] | Potency [3] | Potency [4] | Potency [6] | Potency [7] | Potency [8] | Potency [9]

CCCC(CC)CCCCCCCN (centres undefined)
active: Potency [1] 50.2 µM | Potency [3] 56.3 µM
inactive: Potency [2] | Potency [8]

c1cc2c3c(c1)ccc1cccc(c13)C2
inactive: Potency [2] | Potency [3] | Potency [4] | Potency [6] | Potency [7] | Potency [8]
active: Potency [1] 56.1 µM

S=C(SSSSSSC(=S)N1CCCCC1)N1CCCCC1
inactive: cytotoxicity increase [1] -0.556% [at 15.8 µM] | activity change [5] 19.1% [at 15.8 µM, hits give high values] | activity change, negative = cytotoxicity [6] -21.4% [at 15.8 µM] | cytotoxicity increase [7] -7.66% [at 15.8 µM] | viability change, negative = cytotoxic [9] -10.8% [at 19 µM]

CCCCCCC(C)OC(=O)COc1nc(F)c(Cl)c(N)c1Cl (centres undefined)
inactive: Potency [1] | Potency [2] | Potency [5] | Potency [6] | Potency [7] | Potency [8] | Potency [9]

Cc1ccc(N)cc1O
inactive: Potency [2] | Potency [4] | Potency [6] | Potency [7] | Potency [9]
active: Potency [8] 61.1 µM

C[C@]12CC[C@H]3C(=CCc4cc(O)ccc43)[C@@H]1CCC2=O
inactive: Potency [1] | Potency [4] | Potency [5] | Potency [6] | Potency [7] | Potency [8] | Potency [9]

c1ccc(Sc2ccccc2)cc1
inactive: Potency [1] | Potency [2] | Potency [4] | Potency [5] | Potency [6] | Potency [7] | Potency [8] | Potency [9]

CCCCCCOc1ccc(O)cc1
active: Potency [3] 0.0617 µM | Potency [4] 0.0617 µM | Potency [7] 24.5 µM
inactive: Potency [1] | Potency [5] | Potency [6] | Potency [8] | Potency [9]

CCCSS/C(CCO)=C(\C)N(C=O)Cc1cnc(C)nc1N
inactive: Potency [1] | Potency [2] | Potency [5] | Potency [6] | Potency [7] | Potency [8] | Potency [9]

CCCCN(CCCC)CCC(O)c1cc2c(Cl)cc(Cl)cc2c2cc(C(F)(F)F)ccc12 (centres undefined)
inactive: Potency [1] | Potency [4] | Potency [6] | Potency [7] | Potency [8]
